We go through 20 compounds from PubChem BioAssay (Tox21).

The structures appear in SMILES notation. Results filed as inconclusive are left out. Where a call stands in place of a potency, no number is given. Activity calls are given as the source filed them. Calls follow the shape of the dose curve; as a rule, active = well fitted cell-killing curve with a large enough effect in the repeat runs; inconclusive = weak or mixed curves; inactive = flat fitted curve, though single readings scatter.
Potency is read from the fitted curve at half-maximal effect.

This assay in a line: qHTS RealTime-Glo MT Cell Viability Assay in HepG2 cells - 32 hour (AID 1224877). Also: nearly all actives have a fitted effect of over 55% in size. The note with it: RealTime-Glo luminescence; series mostly up to 76.8 µM. The essentials:
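Tox21 10K library screened in qHTS format on HepG2 cells carrying RealTime-Glo reagents. Compounds were added after a 5 h preincubation, and the luminescent signal from continuous culture was measured repeatedly during 40 h treatment.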
In general terms: In qHTS, concentration-response curves come from the screen itself.
Consider `C[C@@H](NCCCc1cccc(C(F)(F)F)c1)c1cccc2ccccc12`, for which the Potency was 16.9 µM (active).
On to `CC(C)(C)C(=O)OCOC(=O)[C@@H]1N2C(=O)[C@@H](NC(=O)[C@H](N)c3ccccc3)[C@H]2SC1(C)C`, for which the Potency entry is “inactive”.
Next, `O=[N+]([O-])c1ccccc1Nc1ccccc1`: “inactive”.
On to `CC(C)(C)c1ccc(C(=O)O)cc1`, for which the Potency entry is “inactive”.
For the compound `CCCCCCCC(=O)[O-].CCCCCCCC(=O)[O-].[Zn+2]`, the Potency result is “inactive”.
Regarding `CCCCCCCCCCC=O`, the Potency result is “inactive”.
For the compound `CCCCCCCC[P+](CCCCCCCC)(CCCCCCCC)CCCCCCCC`, the Potency was 12.2 µM (active).
In the case of `C[C@H](CCC(=O)O)[C@H]1CC[C@H]2[C@@H]3CC[C@@H]4C[C@H](O)CC[C@]4(C)[C@H]3CC[C@]12C` it was “inactive”; in that of `CC(C)c1ccc2c(c1)CC[C@H]1[C@](C)(CN)CCC[C@]21C`, 11 µM (active).
Take `O=C(O)c1ccc(Cl)c(Cl)c1`: the Potency result is “inactive”.
Turning to `COc1cccc(N)c1`, the Potency entry was “inactive”.
As for `CCCCCCCC/C=C/CCCCCCCC1=NCCN1CCO`, the Potency is 15.5 µM (active).
In the case of `Cc1cc(O)c2ccccc2c1O` it was 13.4 µM (active); in that of `O=C1C=CC(=O)N1c1ccc(Cc2ccc(N3C(=O)C=CC3=O)cc2)cc1`, 12.3 µM (active).
As to `O=C1C=CC(=O)N1`, the Potency is 22.5 µM (active).
Next, `CCCCCCCC/C=C\CCCCCCCCOCCO`: “inactive”; `Cc1cc(O)c(C(C)(C)C)cc1Sc1cc(C(C)(C)C)c(O)cc1C`: 48.9 µM (active).
In the case of `NNC(=O)c1cccc(C(=O)NN)c1`, the Potency result is “inactive”.
`CCCCCCCCNC(C)C(O)c1ccc(SC(C)C)cc1` (stereo not given): the Potency is 13.4 µM (active).
`C=CC(=O)OCC(CO)(COCC(COC(=O)C=C)(COC(=O)C=C)COC(=O)C=C)COC(=O)C=C`: the Potency is 3.84 µM (active).
